DAT uptake mod: changed hDAT dopamine uptake under cocaine IC80, either direction, primary screen, cocaine antagonist project, cell-based, LLC-PK1 hDAT, [14C]-dopamine uptake, MLSMR; B-score at 10 µM; LLC-PK1 hDAT cells, [14C]-dopamine uptake with cocaine IC80; actives deviate in either direction; AID 449768, 2010; 1.3% of 110,000 active; Sodium-dependent dopamine transporter (Homo sapiens), Q01959;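 active = Z score or B-score, a plate-position-corrected score, falls beyond the plate's 99.7% confidence bounds, in either direction; inactive = both scores lie inside the 99.7% bounds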
Target sequence (Q01959 whole entry, looked up): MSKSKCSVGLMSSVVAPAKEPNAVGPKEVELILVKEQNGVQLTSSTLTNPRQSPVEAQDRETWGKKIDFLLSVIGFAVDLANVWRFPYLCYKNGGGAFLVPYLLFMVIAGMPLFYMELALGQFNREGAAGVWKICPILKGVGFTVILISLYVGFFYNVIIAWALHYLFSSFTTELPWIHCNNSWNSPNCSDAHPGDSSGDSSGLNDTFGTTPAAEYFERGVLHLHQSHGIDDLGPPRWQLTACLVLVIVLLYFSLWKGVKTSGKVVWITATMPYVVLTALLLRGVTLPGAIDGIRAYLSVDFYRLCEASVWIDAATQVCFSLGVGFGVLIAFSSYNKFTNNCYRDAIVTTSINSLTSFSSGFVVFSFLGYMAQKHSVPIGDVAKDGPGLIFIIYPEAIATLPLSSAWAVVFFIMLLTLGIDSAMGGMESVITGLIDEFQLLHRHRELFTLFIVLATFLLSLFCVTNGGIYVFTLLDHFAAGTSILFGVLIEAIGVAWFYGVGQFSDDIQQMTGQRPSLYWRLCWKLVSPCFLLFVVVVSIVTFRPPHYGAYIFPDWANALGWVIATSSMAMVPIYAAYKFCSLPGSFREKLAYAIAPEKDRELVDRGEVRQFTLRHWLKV
D1 allo mod: D1 CRE-luciferase signal change, two-sided – cell-based, HEK293 D1, dopamine EC30, D1 allosteric modulator project, primary screen. D(1A) dopamine receptor (Homo sapiens), P21728. 5.9% of 58,000 active. dopamine EC30 potentiation; actives deviate in either direction. B-score at 10 µM. AID 641, 2007;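 active = luminescence count or its row- and column-corrected plate score outside the 99.7% band of the plate's sample wells, on either side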
EphB4 antag: EphB4-ephrin-B2 interaction antagonists, primary screen, biochemical, TNYL-RAW peptide probe, fluorescence polarization; EphB4 LBD / TNYL-RAW-Alexa532 peptide; inhibition, % at 7 µM; 0.15% of 97,000 active; AID 720, 2007;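 active = inhibition above the screen-wide mean inhibition plus 3 SD, cut at about 15% in these data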
A number is an active result. The entries come from a sample that favours hits as a whole.

Results for COc1cc(C#CC#CCN2CCCCC2)ccc1O ?
DAT uptake mod: inactive; D1 allo mod: inactive; EphB4 antag: inactive

What do the screens show for `O=C(NCCc1ccccc1)[C@@H]1CC=C[C@@H]2CCN(Cc3ccc(Cl)c(Cl)c3)C(=O)[C@@H]21`?
DAT uptake mod: 3.2

What do the screens show for `Cn1c(C(=O)N2CCc3ccccc32)cc2c(=O)n3ccccc3nc21`?
D1 allo mod: inactive

Results for COc1ccc2nc(NC(=O)C3CCN(S(=O)(=O)c4cnc[nH]4)CC3)sc2c1 ?
DAT uptake mod: 2; D1 allo mod: -4.9

Results for CC12CCC(C(=O)N(NC(=O)c3cc(Cl)ccc3O)C1=O)C2(C)C (centres undefined) ?
DAT uptake mod: inactive; EphB4 antag: inactive

Results for O=C(N/N=C1\CCCc2ccccc21)C(O)c1ccccc1 (centres undefined) ?
DAT uptake mod: inactive; EphB4 antag: inactive

How did CCOc1ccc(-c2nnn(CC(=O)NCc3ccc4c(c3)OCO4)n2)cc1 do in these assays?
DAT uptake mod: inactive; EphB4 antag: inactive

How did Cc1cccc(NC(=O)CSc2nnc(-c3ccc(S(=O)(=O)N4CCCC4)cc3)o2)c1 do in these assays?
DAT uptake mod: inactive; D1 allo mod: inactive; EphB4 antag: 17

How did CCN(CC)CCN(C(=O)Cn1nnc(-c2ccc(OC)c(OC)c2)n1)C(C(=O)NC1CCCC1)c1ccc(F)cc1 (centres undefined) do in these assays?
DAT uptake mod: inactive; EphB4 antag: inactive

How did COc1cc(OC)cc(C(=O)NC2CCN(CC(=O)Nc3cccc4ccccc34)CC2)c1 do in these assays?
DAT uptake mod: 3.5; EphB4 antag: inactive

How did Cc1cc(C)c2cc(CN(Cc3ccc4c(c3)OCO4)Cc3nnnn3Cc3ccco3)c(=O)[nH]c2c1 do in these assays?
DAT uptake mod: 3; D1 allo mod: inactive; EphB4 antag: inactive

Results for COc1ccc(S(=O)(=O)N2CCc3ccccc32)cc1C(=O)OCc1c(C)noc1C ?
DAT uptake mod: inactive; EphB4 antag: inactive

Results for COc1ccc(-c2nnc(SCC(=O)N3CCCCC3)o2)cc1OC ?
DAT uptake mod: inactive; D1 allo mod: inactive

How did c1ccc(CN(CC2=NCCN2)c2ccccc2)cc1 do in these assays?
DAT uptake mod: inactive; D1 allo mod: inactive

What do the screens show for `O=C(NCc1ccccc1)c1n[nH]nc1-c1ccccc1O`?
DAT uptake mod: inactive; D1 allo mod: inactive

Results for CC1(c2nnc(Cc3ccccc3)o2)CC(c2c(Cl)cccc2Cl)=NO1 (centres undefined) ?
DAT uptake mod: inactive

What do the screens show for `CCOC(=O)c1c(C)oc2c1c1c(c3ccccc32)OCN(Cc2cccnc2)C1`?
DAT uptake mod: inactive; D1 allo mod: inactive; EphB4 antag: 16

How did C/C(=N\NC(=O)c1[nH]c2c([N+](=O)[O-])cc(C)cc2c1-c1ccccc1)c1cccnc1 do in these assays?
DAT uptake mod: inactive; EphB4 antag: inactive

How did CCn1nc(C)c(NS(=O)(=O)c2ccccc2)c1C do in these assays?
DAT uptake mod: inactive; EphB4 antag: inactive

Results for CN1CCN(CCCNC(=O)c2cc3c(-c4ccc(Cl)cc4)nn(C)c3s2)CC1 ?
DAT uptake mod: inactive; D1 allo mod: -2; EphB4 antag: inactive

How did CCOc1cc(C)nc(NCc2ccccc2)n1 do in these assays?
DAT uptake mod: inactive; EphB4 antag: inactive

What do the screens show for `CCOC(=O)c1c(C)oc2c1c(C(c1cccnc1)N1CCN(C)CC1)c(O)c1ccccc12` (centres undefined)?
D1 allo mod: inactive

What do the screens show for `CCCCOc1ccc(S(=O)(=O)NC(=O)NCc2ccc(OCCC)cc2)cc1`?
DAT uptake mod: inactive; EphB4 antag: inactive

How did CCc1nnc(NC(=O)C2c3ccccc3Oc3ccccc32)s1 do in these assays?
DAT uptake mod: inactive; EphB4 antag: inactive

Results for CCO[C@@H]1OC(C(=O)NC2CC2)=C[C@H](c2coc3ccccc3c2=O)[C@H]1CCCO ?
DAT uptake mod: inactive

What do the screens show for `COc1ccc2nc(NC(=O)C3CCN(S(=O)(=O)c4cccs4)CC3)sc2c1`?
DAT uptake mod: 2.8; EphB4 antag: inactive

High-throughput results: PubChem BioAssay, several laboratories
